Our source for the outcome and AC50 values is PubChem BioAssay (EPA / NIEHS).

Test [1] has as its target Transcription factor E2F1 (Homo sapiens) (UniProt Q01094). The experiment in a line: ATG_E2F_CIS: Attagene CIS-FACTORIAL HepG2 Assay for human E2F Transcription Factor 1 (AID 2282935). The following applies: HepG2 Attagene cis-reporter, E2F reporter RNA transcripts; actives raise or lower the signal. An outline of the steps: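 Transient MRTU transfection of HepG2; 24 h compound exposure; RNA → oligo(dT) RT → PCR → FAM label → HpaI cut → CE fluorescence. Gain/loss of signal fit against DMSO.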

A short description of test [2]: ATG_E_Box_CIS: Attagene CIS-FACTORIAL HepG2 Assay for human Enhancer Box (E-box) (AID 2282936). To be noted: HepG2 E-box cis-reporter transcription, actives raise or lower the signal. In a few lines:
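Transiently transfected HepG2, endogenous TF-driven reporters, 24 h dosing. Readout: RT-PCR plus capillary electrophoresis of fluorescent reporter fragments. Gain or loss of signal fitted bidirectionally against DMSO baseline.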

Test [3] is described as follows: ATG_M_61_CIS: Attagene CIS-FACTORIAL HepG2 Assay for M61 Transcription Factor (Internal Marker) (AID 2282937). The following applies: HepG2 Attagene CIS-FACTORIAL M61 internal marker reporter; actives raise or lower the signal. In a few lines: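 Transfect HepG2 with MRTUs; dose 24 h; isolate RNA; reverse-transcribe with DNase I treatment; PCR-amplify, FAM-label and cut with HpaI for 2 h at 37 C; resolve by CE. Bidirectional fitting against DMSO.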

Test [4] in a line: ATG_EGR_CIS: Attagene CIS-FACTORIAL HepG2 Assay for human Early Growth Response 1 (EGR1) (AID 2282938). To be noted: HepG2 Attagene CIS-FACTORIAL EGR reporter mRNA; actives raise or lower the signal. An outline of the steps:
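After a 24 h treatment of transiently transfected HepG2 cells, total RNA was reverse-transcribed and reporter sequences PCR-amplified, labelled and run on capillary electrophoresis. Reporters sit under cis-regulatory promoters sensing endogenous factors.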

Test [5] can be described thus: ATG_M_19_CIS: Attagene CIS-FACTORIAL HepG2 Assay for M19 Transcription Factor (Internal Marker) (AID 2282939). The following applies: HepG2 Attagene CIS-FACTORIAL M19 internal marker reporter; actives raise or lower the signal. An outline of the steps: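 Following a 24 h exposure, RNA from transfected HepG2 cells was reverse-transcribed, PCR-amplified with reporter-specific primers, end-labelled with 6-FAM and HpaI-digested before capillary separation. Values represent gain or loss versus DMSO.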

The nature of test [6]: ATG_ERE_CIS: Attagene CIS-FACTORIAL HepG2 Assay for Estrogen Response Element (ERE) (AID 2282940). To be noted: HepG2 ERE cis-reporter, Attagene RNA transcript; actives raise or lower the signal. In a few lines: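 HepG2, transient cis-reporter units, 24 h exposure. RNA isolated, oligo(dT) RT, reporter-specific PCR, FAM extension, HpaI cut, CE detection. Gain/loss-of-signal vs DMSO.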

The nature of test [7]: ATG_Ets_CIS: Attagene CIS-FACTORIAL HepG2 Assay for human Erythroblast Transformation Specific (ETS) (AID 2282941). To be noted: HepG2 ETS cis-reporter transcription, actives raise or lower the signal. An outline of the steps:
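Endogenous transcription factor activity read as reporter mRNA via RT-PCR and capillary electrophoresis, with gain or loss fitted bidirectionally against DMSO. Human HepG2 liver cells, transiently transfected CIS reporter constructs, 24 h exposure.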

Test [8] deals with Hepatocyte nuclear factor 3-beta (Homo sapiens) (UniProt Q9Y261). The experiment in a line: ATG_FoxA2_CIS: Attagene CIS-FACTORIAL HepG2 Assay for human Forkhead box A2 (FOXA2) (AID 2282942). The following applies: HepG2 cis-reporter transcription factor activity, 24 h; actives raise or lower the signal. In a few lines: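 24 h dosing of HepG2 bearing cis-reporter constructs; mRNA readout by RT-PCR/CE fluorescence; bidirectional fit, DMSO baseline.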
Chain of Hepatocyte nuclear factor 3-beta (Homo sapiens) (Q9Y261 whole entry, looked up): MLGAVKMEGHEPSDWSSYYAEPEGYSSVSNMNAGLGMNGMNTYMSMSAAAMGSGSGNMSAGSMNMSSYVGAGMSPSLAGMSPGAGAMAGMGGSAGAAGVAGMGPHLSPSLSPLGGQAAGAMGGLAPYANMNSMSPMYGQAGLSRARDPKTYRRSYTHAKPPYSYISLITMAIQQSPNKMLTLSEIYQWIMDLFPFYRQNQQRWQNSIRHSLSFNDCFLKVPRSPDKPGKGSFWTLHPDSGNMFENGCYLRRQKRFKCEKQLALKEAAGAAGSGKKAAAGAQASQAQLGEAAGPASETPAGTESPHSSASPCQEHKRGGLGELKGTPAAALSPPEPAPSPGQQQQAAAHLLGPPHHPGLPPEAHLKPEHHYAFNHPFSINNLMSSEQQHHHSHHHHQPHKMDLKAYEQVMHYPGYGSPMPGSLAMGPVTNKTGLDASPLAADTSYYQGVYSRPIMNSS

The nature of test [9]: ATG_GATA_CIS: Attagene CIS-FACTORIAL HepG2 Assay for human GATA Binding Protein (AID 2282944). The following applies: HepG2 GATA cis-element reporter, Attagene multiplex mRNA; actives raise or lower the signal. An outline of the steps:
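DMSO serves as negative control and baseline for bidirectional fitting of reporter mRNA changes. HepG2 cells bearing transiently transfected cis-promoter reporters were exposed 24 h; transcripts detected via RT-PCR and capillary electrophoresis.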

A short description of test [10]: ATG_GLI_CIS: Attagene CIS-FACTORIAL HepG2 Assay for human Zinc Finger Protein GLI1 (AID 2282945). To be noted: HepG2, Attagene cis-factorial reporter mRNA, GLI element; actives raise or lower the signal. An outline of the steps: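 Transiently transfected HepG2 cells report endogenous transcription factor activity via cis-element-driven reporter units. After 24 h compound exposure, reporter mRNA was measured by RT-PCR with capillary electrophoresis; bidirectional fitting against DMSO baseline.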

The target of test [11] is Bile acid receptor (Homo sapiens) (UniProt Q96RI1). Nature of the test: ATG_IR1_CIS: Attagene CIS-FACTORIAL HepG2 Assay for human Nuclear Receptor Subfamily 1 Group H Member 4 (NR1H4), IR1 submotif (AID 2282946). To be noted: IR1 reporter transcription, actives raise or lower the signal. An outline of the steps:
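Fluorescence of capillary-separated, HpaI-digested RT-PCR reporter products gave IR1-element mRNA induction in HepG2 cells 24 h after dosing. Endogenous transcription factors drove the cis-regulated reporters; activity was fitted bidirectionally against DMSO.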

A short description of test [12]: ATG_GRE_CIS: Attagene CIS-FACTORIAL HepG2 Assay for human Glucocorticoid Response Elements (GRE) (AID 2282947). The following applies: HepG2 GRE cis-reporter, Attagene multiplex mRNA; actives raise or lower the signal. An outline of the steps: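 Read-out: fluorescent reporter-transcript fragments separated by capillary electrophoresis after RT-PCR. Transiently transfected HepG2 cells carrying cis-element-driven reporter units were dosed for 24 h; gain or loss of signal fitted against DMSO control.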

The nature of test [13]: ATG_ISRE_CIS: Attagene CIS-FACTORIAL HepG2 Assay for human Interferon Regulatory Factor 1 (IRF1) binding to an Interferon-Stimulated Response Element (ISRE) (AID 2282948). To be noted: HepG2 ISRE cis-reporter (Attagene), mRNA transcription readout; actives raise or lower the signal. In a few lines:
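Endogenous transcription factor activity read as reporter transcript abundance via RT-PCR and capillary electrophoresis. HepG2 cells transiently transfected, 24 h chemical exposure. Gain or loss fitted against DMSO baseline.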

The nature of test [14]: ATG_M_06_CIS: Attagene CIS-FACTORIAL HepG2 Assay for M06 Transcription Factor (Internal Marker) (AID 2282950). To be noted: HepG2 Attagene CIS-FACTORIAL M06 internal marker reporter; actives raise or lower the signal. An outline of the steps:
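Fluorescence-labelled RT-PCR products from cis-promoter reporter units, cut with HpaI and resolved by capillary electrophoresis, give the signal. Cells are human HepG2, dosed for 24 h. Serves as background control, fitted relative to DMSO.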

Test [15] concerns the target Hepatocyte nuclear factor 6 (Homo sapiens) (UniProt Q9UBC0). Nature of the test: ATG_HNF6_CIS: Attagene CIS-FACTORIAL HepG2 Assay for human Hepatocyte Nuclear Factor 6 (HNF6) (AID 2282952). To be noted: HepG2 Attagene cis-factorial HNF6 reporter transcription; actives raise or lower the signal. In a few lines:
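Twenty-four-hour chemical treatment of reporter-transfected HepG2 cells precedes RNA isolation, DNase-treated reverse transcription and PCR of reporter sequences. Labelled fragments are sized by capillary electrophoresis and fitted bidirectionally versus DMSO.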

Test [16] concerns the target Heat shock factor protein 1 (Homo sapiens) (UniProt Q00613). Nature of the test: ATG_HSE_CIS: Attagene CIS-FACTORIAL HepG2 Assay for human Heat Shock Transcription Factor 1 (HSE) (AID 2282953). The following applies: HepG2 HSE cis-reporter, Attagene RNA transcription; actives raise or lower the signal. An outline of the steps:
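After a 24 h incubation with test chemical, transfected HepG2 cells were harvested for RNA; reporter transcripts were measured by RT-PCR and capillary electrophoresis. Values reflect gain or loss of signal relative to DMSO.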

Test [17] is described as follows: ATG_MRE_CIS: Attagene CIS-FACTORIAL HepG2 Assay for human Metal Responsive Element (MRE) (AID 2282954). The following applies: HepG2 MRE cis-reporter transcription, Attagene multiplex; actives raise or lower the signal. In a few lines: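 RT-PCR/capillary electrophoresis readout of reporter mRNA, 24 h post-dosing, in HepG2 cells transfected with multiplexed cis-regulated reporter constructs. Gain or loss of signal fitted bidirectionally against DMSO baseline.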

Test [18] is described as follows: ATG_FoxO_CIS: Attagene CIS-FACTORIAL HepG2 Assay for human Forkhead box O (FoxO) (AID 2282943). The following applies: HepG2 Attagene cis-reporter, FoxO element, mRNA; actives raise or lower the signal. In a few lines: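 Transfected HepG2 reporter cells exposed to test chemical for 24 h; reporter RNA measured by reverse transcription, PCR and fluorescent capillary electrophoresis; curves fitted for increases and decreases against DMSO.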

A short description of test [19]: ATG_M_32_CIS: Attagene CIS-FACTORIAL HepG2 Assay for M32 Transcription Factor (Internal Marker) (AID 2282949).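 Also: background control marker of the multiplexed CIS panel rather than a real target.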 To be noted: HepG2 Attagene cis-factorial M32 reporter, mRNA; actives raise or lower the signal. An outline of the steps: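 Transient MRTU transfection of HepG2; 24 h compound treatment; TriZol RNA, oligo(dT) RT, reporter PCR, 6-FAM primer extension, HpaI cut, CE. Gain/loss of signal vs DMSO.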

Test [20] addresses Hypoxia-inducible factor 1-alpha (Homo sapiens) (UniProt Q16665). Nature of the test: ATG_HIF1a_CIS: Attagene CIS-FACTORIAL HepG2 Assay for human Hypoxia Inducible Factor 1 (HIF1A) (AID 2282951). To be noted: HepG2 Attagene cis-factorial HIF1a reporter transcription; actives raise or lower the signal. In a few lines:
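After 24 h chemical exposure of reporter-transfected HepG2 cells, reporter cDNA was PCR-amplified, labelled by 6-FAM primer extension (2 min 95 C, 20 s 68 C, 10 min 72 C), HpaI-cut (2 h, 37 C) and analysed by CE.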

Activity calls are given as the source filed them. The calls were made as follows: active = hit-call score of the fitted dose curve at least 0.9, where 1 is the maximum; inactive = score below 0.9.

Chain of Hepatocyte nuclear factor 6 (Homo sapiens) (Q9UBC0 whole entry, looked up, the tested form may be a part): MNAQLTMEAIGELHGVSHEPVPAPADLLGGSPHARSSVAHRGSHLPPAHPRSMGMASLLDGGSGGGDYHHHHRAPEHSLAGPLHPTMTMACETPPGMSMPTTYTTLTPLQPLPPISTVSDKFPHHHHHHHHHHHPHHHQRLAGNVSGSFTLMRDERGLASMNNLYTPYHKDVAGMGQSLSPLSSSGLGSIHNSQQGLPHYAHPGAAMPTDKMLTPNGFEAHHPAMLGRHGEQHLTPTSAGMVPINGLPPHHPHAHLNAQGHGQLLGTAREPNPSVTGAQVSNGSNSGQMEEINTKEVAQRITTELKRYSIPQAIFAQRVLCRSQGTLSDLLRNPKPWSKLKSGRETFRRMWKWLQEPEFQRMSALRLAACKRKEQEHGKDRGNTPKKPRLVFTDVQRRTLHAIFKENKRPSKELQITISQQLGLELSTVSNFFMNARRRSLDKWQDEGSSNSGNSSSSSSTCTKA
Chain of Transcription factor E2F1 (Homo sapiens) (Q01094 whole entry, looked up): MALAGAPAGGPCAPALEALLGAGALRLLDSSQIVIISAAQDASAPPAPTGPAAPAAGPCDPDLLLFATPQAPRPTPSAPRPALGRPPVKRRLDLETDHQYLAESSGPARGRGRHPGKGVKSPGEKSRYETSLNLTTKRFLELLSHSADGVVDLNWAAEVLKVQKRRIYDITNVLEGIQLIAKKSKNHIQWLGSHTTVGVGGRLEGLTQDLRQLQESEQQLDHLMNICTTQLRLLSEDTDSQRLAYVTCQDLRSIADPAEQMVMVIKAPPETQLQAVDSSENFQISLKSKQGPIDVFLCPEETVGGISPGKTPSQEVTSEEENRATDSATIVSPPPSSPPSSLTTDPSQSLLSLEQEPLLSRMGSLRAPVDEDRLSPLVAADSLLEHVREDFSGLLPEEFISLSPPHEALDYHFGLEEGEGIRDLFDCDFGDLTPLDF
Chain of Heat shock factor protein 1 (Homo sapiens) (Q00613 whole entry, looked up): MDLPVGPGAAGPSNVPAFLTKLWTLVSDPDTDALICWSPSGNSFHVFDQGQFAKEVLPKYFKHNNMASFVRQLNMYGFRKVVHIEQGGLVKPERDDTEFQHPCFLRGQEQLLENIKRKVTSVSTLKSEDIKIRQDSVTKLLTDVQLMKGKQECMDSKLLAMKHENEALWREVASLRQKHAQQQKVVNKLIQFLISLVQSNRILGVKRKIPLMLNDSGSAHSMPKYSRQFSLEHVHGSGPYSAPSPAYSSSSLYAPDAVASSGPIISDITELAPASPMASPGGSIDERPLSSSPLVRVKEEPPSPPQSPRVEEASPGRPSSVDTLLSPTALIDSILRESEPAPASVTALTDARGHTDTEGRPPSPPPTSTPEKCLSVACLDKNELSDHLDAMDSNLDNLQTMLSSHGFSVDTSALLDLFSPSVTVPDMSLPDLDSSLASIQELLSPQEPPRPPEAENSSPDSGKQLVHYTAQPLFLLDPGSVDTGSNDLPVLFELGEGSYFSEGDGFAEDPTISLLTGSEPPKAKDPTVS
Chain of Hypoxia-inducible factor 1-alpha (Homo sapiens) (Q16665 whole entry, looked up): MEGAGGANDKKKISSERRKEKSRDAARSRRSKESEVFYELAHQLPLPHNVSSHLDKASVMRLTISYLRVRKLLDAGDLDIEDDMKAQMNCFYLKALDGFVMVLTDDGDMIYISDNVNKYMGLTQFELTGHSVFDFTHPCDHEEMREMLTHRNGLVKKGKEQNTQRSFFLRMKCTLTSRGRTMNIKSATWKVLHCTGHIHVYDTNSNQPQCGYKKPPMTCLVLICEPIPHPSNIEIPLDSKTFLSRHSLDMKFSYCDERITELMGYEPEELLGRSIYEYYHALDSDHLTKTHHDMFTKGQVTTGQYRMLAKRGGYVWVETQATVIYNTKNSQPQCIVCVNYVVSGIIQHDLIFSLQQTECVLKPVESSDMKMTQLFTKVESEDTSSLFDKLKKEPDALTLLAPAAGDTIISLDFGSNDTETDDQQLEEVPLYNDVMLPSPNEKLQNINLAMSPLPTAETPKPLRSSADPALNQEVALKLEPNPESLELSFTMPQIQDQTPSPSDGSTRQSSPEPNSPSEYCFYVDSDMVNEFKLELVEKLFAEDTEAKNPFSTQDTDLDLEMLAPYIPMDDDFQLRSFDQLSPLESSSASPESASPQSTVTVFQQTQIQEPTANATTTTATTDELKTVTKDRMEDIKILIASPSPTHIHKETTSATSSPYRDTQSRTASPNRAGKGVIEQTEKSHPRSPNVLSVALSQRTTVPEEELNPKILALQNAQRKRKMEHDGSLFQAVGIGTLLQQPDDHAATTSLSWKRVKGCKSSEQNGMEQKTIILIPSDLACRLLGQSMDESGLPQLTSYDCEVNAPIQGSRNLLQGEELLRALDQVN
Chain of Bile acid receptor (Homo sapiens) (Q96RI1 whole entry, looked up): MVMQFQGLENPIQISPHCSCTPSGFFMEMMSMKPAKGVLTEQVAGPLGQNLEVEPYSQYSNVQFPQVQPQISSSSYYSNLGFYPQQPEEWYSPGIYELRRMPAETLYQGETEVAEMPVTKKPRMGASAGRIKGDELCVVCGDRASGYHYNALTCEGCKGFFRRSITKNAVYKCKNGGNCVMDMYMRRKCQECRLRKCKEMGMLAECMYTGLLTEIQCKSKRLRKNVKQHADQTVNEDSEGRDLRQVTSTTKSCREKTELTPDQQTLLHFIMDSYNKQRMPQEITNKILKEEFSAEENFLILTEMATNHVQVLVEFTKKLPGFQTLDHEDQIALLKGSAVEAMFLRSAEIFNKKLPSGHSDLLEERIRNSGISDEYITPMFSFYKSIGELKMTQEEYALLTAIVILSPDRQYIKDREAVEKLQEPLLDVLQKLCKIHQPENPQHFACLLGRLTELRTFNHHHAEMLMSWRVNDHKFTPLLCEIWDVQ

Regarding `Nc1ncnc2nc[nH]c12`, the result in test [1], in [2], in test [3], in test [4], in [5] and in test [6] was inactive. Besides, the call in test [7], in test [8], in test [9], in [10], in [11] and in test [12] was inactive. For the same molecule, the call in test [13], in test [14], in test [15], in test [16] and in [17] was inactive.

For the molecule `CCC(C)N` (stereo not drawn), the molecule was classed as inactive in test [1], in test [2], in [3], in test [4], in test [6] and in test [7]. Moreover, the molecule was called inactive in [8], in [18], in test [9], in [10], in test [11] and in [12]. The outcome in test [13], in [19], in [14], in [20], in [15] and in test [16] was inactive. Besides, in test [17], the call was inactive.

`CC(C)(CO)C(O)C(=O)NCCCO` (stereo not drawn): the molecule was called inactive in [1], in test [2], in [3], in test [4], in test [5] and in [6]. For the same molecule, the outcome in [7], in test [8], in [9], in [10], in test [11] and in test [13] was inactive. The outcome in [19], in test [14], in test [15], in test [16] and in test [17] was inactive.

On to `C=CC(=O)OCC(C)OCC(C)OCC(C)OC(=O)C=C` (stereo not drawn), for which the molecule was classed as inactive in test [1], in test [3], in test [5], in test [6], in test [8] and in test [9]. Further, the molecule was called inactive in [10], in test [12], in test [19], in [14], in test [20] and in test [15]. For the same molecule, the molecule was called inactive in test [16]. Also, the half-maximal activity concentration (AC50) (commonly the midpoint of the concentration-response curve, whichever way the signal moves) in test [2] is 68.6 µM (active); in test [4], 79.7 µM (active); in test [7], 60.1 µM (active); in test [13], 86.1 µM (active); in test [17], 46.1 µM (active).

On to `CC1=CCC(C(C)C)C=C1` (stereo not drawn), for which the molecule was called inactive in [1], in test [2], in test [3], in [5], in [6] and in test [7]. The call in test [8], in test [9], in test [10], in test [13], in test [14] and in [20] was inactive. The molecule was classed as inactive in test [15] and in test [16]. Moreover, the AC50 in [17] was 62.6 µM (active).

As to `CCOC(=O)OC(=O)OCC`, the outcome in test [1], in test [2], in [3], in test [5], in test [6] and in [7] was inactive. Also, the call in test [8], in test [18], in test [9], in test [10], in [11] and in test [12] was inactive. Further, the call in [19], in [14], in test [20], in [15], in test [16] and in [17] was inactive.

For `CC(=O)c1ccccc1O`, the outcome in [1], in test [2], in test [3], in test [5], in test [6] and in [7] was inactive. Further, the molecule was called inactive in test [8], in [9], in test [10], in test [11], in [13] and in [19]. Further, the outcome in [14], in [20], in test [15], in test [16] and in test [17] was inactive.

`COc1ccc(-c2coc3cc(O)cc(O)c3c2=O)cc1`: the molecule was classed as inactive in test [1], in [2], in test [3], in test [4], in test [7] and in test [8]. The outcome in test [18], in test [9], in test [10], in test [12], in test [19] and in test [14] was inactive. Moreover, the outcome in test [20] and in test [15] was inactive. In addition, the AC50 in test [6] was 0.397 µM (active); in [16], 174 µM (active); in test [17], 138 µM (active).
